In PubChem BioAssay (NCATS):
Records with an inconclusive call do not appear. Activity calls are given as the source filed them. Calls follow the shape of the dose curve; as a rule, active = well fitted inhibition curve with a large enough effect; inconclusive = small, poorly fitted or top-dose-only effect; inactive = no such curve, though single readings can be large or run the other way. Square brackets hold non-standard residues; d marks the D form. Peptide text beside a SMILES is read from it. * marks the point of attachment. ξ: configuration not given here. Hexanoyl = CCCCCC(=O)*; ξL = CC(C)CC(N)C(=O)O

Test: Secretion counterscreen for inhibitors of the SERCaMP assay screened against the NCATS CANVASS Library (AID 1347390);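 also: light from luciferase secreted into medium read as a measure of general secretion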
Details: SH-SY5Y constitutive GLuc secretion, luminescence, 20 h; series mostly up to 76.6 µM; activity change, negative = inhibition: at the top concentration
Source text: Natural products and their derivatives continue to be wellsprings of nascent therapeutic potential. However, many laboratories have limited resources for biological evaluation, leaving their previously isolated or synthesized compounds largely or completely untested. To address this issue, the Canvass library of natural products was assembled (https://tripod.nih.gov/canvass), in collaboration with academic and industry researchers, for quantitative high-throughput screening (qHTS) across a diverse set of cell-based and biochemical assays. The pure (>85% purity by liquid chromatography/mass spectrometry [LC/MS]) Canvass library of 346 natural products were submitted by 45 academic laboratories and companies around the world. We collected pure natural products to circumvent deconvolution and structure elucidation due to time and resource limitations. The library was formatted into 1536-well plates and evaluated in 50 qHTS (in an 11-pnt concentration series) bioassays with broad scope of disease-relevant mechanisms. The resulting data set from 50 different assays was then systematically analyzed to identify overall trends and specific natural products with interesting biological activities. Reported herein are the results of each individual qHTS and their corresponding assay protocol. Compounds that interfere with the secretory pathway can show activity in the SERCaMP assay. This type of false positive is identified using a constitutively secreted GLuc reporter. National Center for Advancing Translational Sciences (NCAwsTS), Rockville, MD National Institute of Health (NIH), Bethesda, Maryland
SERCaMP secretion assay protocol: 1. In a white-solid bottom 1536-well tissue culture plate (Corning 7494), 5 uL of SH-SY5Y-GLuc STOP cells were dispensed using a Multidrop Combi (Thermo Fisher Scientific) at a final concentration of 1000 cells / well. 2. The assay plates were incubated for 4 hours at 37C, 5% CO2, 95% humidity to acclimate and attach. 3. […] of compounds (in DMSO; columns 5-48), and positive control Brefeldin A (1 mM; 1:2 dilution; 16-points; n = 2; column 2, rows 1-32) were pin transferred into the assay plates using the Kalypsis pin tool (Wako USA) equipped with a 1536-well pin heads. This yields a final concentration range of 0.0001 - 4.6 uM for the Brefeldin A and 0.001 - 77 uM for the compounds. 4. The assay plates were incubated for 20 hours at 37C, 5% CO2, 95% humidity. 5. After incubation, 1 uL of (7x) substrate Coelenterazine (diluted 1:200 in Pierce Glow Assay buffer) was dispensed into columns 1 - 48, rows 1 - 32. 6. The plates were centrifuged for 5 seconds at 1000 rpm. 7. Luminescence signal was obtained via the ViewLux plate reader (Perkin Elmer) using the clear emission filter and 1x binning, 5 seconds exposure settings.
% is scaled to controls: 0 for no effect and ±100 for the full control effect; potency is read from the fitted curve at half-maximal effect.

Row | SMILES | activity change, negative = inhibition | Potency
1 | CC(C)=CCC[C@]1(C)[C@H]2CC(=O)[C@@]3(CO3)[C@@H]1C2 | -14.8% (inactive) | 
2 | O=c1cc(-c2ccc(O)c(O)c2)oc2cc(O[C@@H]3O[C@H](CO)[C@@H](O)[C@H](O)[C@H]3O)cc(O)c12 | 3.5% (inactive) | 
3 | CC(C)=CCC/C(C)=C/Cc1cc([C@@H]2CC(=O)c3c(cc(O)c(CC=C(C)C)c3O)O2)ccc1O | -18.3% (inactive) | 
4 | C=CC(CCCCC)C1C(=O)NC(=O)C1C(=O)C1C(/C=C/C)C=CC2CC(C(=O)O)CC(C)C21 (stereo not given) | 5.24% (inactive) | 
5 | CCCCCC(=O)N[C@@H](CC(C)C)C(=O)N[C@H](C=O)CCC(=O)O (Hexanoyl-Leu-Glu-aldehyde) | 1.61% (inactive) | 
6 | CC(CCC[C@]1(C)C(=O)C=C[C@@]23C[C@]4(C)O[C@@H](C[C@@H]4[C@H]2O)C31)C(=O)O (stereo not given in full) | -5.53% (inactive) | 
7 | COc1ccc([C@@H]2CC(=O)c3c(cc(O)c(C/C=C(\C)CCC=C(C)C)c3O)O2)cc1 | 35.7% [at 15.3 µM] (inactive) | 
8 | COc1cc([C@@H]2c3cc4c(cc3C[C@@]3(O[C@@H]5O[C@H](CO)[C@@H](O)[C@H](O)[C@H]5O)COC(=O)[C@H]23)OCO4)cc(OC)c1OC | 27.1% (inactive) | 
9 | COC(=O)[C@@]1(C)CCC[C@]2(C)c3cc(OC)ccc3CC[C@@H]12 | -3.3% (inactive) | 
10 | C[C@@]12CCC[C@@](C)(C(=O)O)[C@H]1C[C@@H](O)[C@@]13C[C@@H](CC[C@@H]21)[C@](C)(O)C3 | -7.25% (inactive) | 
11 | C=C[C@]1(C)CC[C@@H]([C@H](C)C(=O)/C=C/C(C)(C)O)O1 | -22.5% (inactive) | 
12 | CN1CC[C@@]23c4ccccc4N[C@@H]1[C@@]21CCN(C)[C@@H]3Nc2ccccc21 | -7.32% (inactive) | 
13 | Oc1ccc(C2Oc3cc(O)c4c(c3[C@@H]2c2cc(O)cc(O)c2)[C@H]2C(c3ccc(O)cc3)c3c(O)cc5c(c3[C@H]2C4c2ccc(O)cc2)[C@H](c2cc(O)cc(O)c2)C(c2ccc(O)cc2)O5)cc1 (stereo not given in full) | 9.68% (inactive) | 
14 | C=C(Cl)[C@](Cl)(CBr)CC[C@@H](Br)C(C)(C)Cl | 28.9% (inactive) | 
15 | CC(C)=CC[C@H]1C[C@@]2(CC=C(C)C)C(=O)[C@](CC=C(C)C)(C(=O)C(C(=O)c3ccccc3)=C2O)C1(C)C | -19% (inactive) | 
16 | C/C1=C/[C@@H](C)[C@H](O)[C@@H](O)/C=C/CC/C=C/C(=O)O[C@@H]1[C@H](C)C(=O)CCCC1CC(=O)NC(=O)C1 | 10.9% (inactive) | 
17 | CCC(=O)CCCCC[C@@H]1NC(=O)[C@H]2CCCCN2C(=O)[C@H](C(C)C)NC(=O)[C@H](Cc2cn(OC)c3ccccc23)NC1=O | 223% (inactive) | 
18 | C/C=C/c1cc2c(c(=O)o1)C(=O)[C@@H](O)[C@H](C)O2 |  | 34.3 µM (active)
19 | CO[C@H]1/C=C/CCCCC(=O)O[C@@H](/C(C)=C/[C@H](C)C(=O)C[C@H](O)CC2CC(=O)NC(=O)C2)[C@@H](C)C1 |  | 17.2 µM (active)
20 | CCC(=O)N[C@@H](C[C@H](C)C(Cl)(Cl)Cl)C(=O)N1C(=O)C=C(OC)[C@@H]1CC(C)C | 8.77% (inactive) | 

Row | SMILES | activity change, negative = inhibition | Potency
21 | CC[C@H]1[C@H](C)[C@H](c2cc(OC)c(OC)cc2OC)[C@@H](C)[C@H](c2cc(OC)c(OC)cc2OC)[C@@]12C=C(OC)C(=O)C=C2OC | -31.8% (inactive) | 
22 | C=C1CC[C@@H](O[C@H]2C[C@@](O)([C@H](C)NC(=O)c3[nH]c(C)c(Cl)c3Cl)[C@H](O)[C@@H](C)O2)[C@@H]2C=C[C@H](C)C(/C(O)=C3/C(=O)[C@H](C(C)C)N([C@@H]4O[C@H](C)[C@H](OC(N)=O)[C@H](OC(C)=O)[C@@H]4OC)C3=O)[C@@H]12 (stereo not given in full) | -31.3% (inactive) | 
23 | COC1C(C)OC(OCC23C[C@@H]4[C@H](C)CC[C@H]4C4(C=O)CC2C=C(C(C)C)C34C(=O)O)[C@@H](O)[C@H]1O (stereo not given in full) | -13.4% (inactive) | 
24 | COc1cc(C2OCC3C(c4ccc(O)c(OC)c4)OCC23)ccc1O (stereo not given) | 27.5% [at 15.3 µM] (inactive) | 
25 | COc1cc2c(cc1OC)[C@@H](c1ccc3c(c1)OCO3)C(C)[C@@H](C)C2=O (stereo not given in full) | -21.4% (inactive) | 
26 | CC[C@@H](c1cc(OC)c(OC)cc1OC)[C@H](C)[C@@H](/C(C)=C/c1cc(OC)c(OC)cc1OC)c1cc(OC)c(OC)cc1OC |  | inactive
27 | C[C@@]1(CCC(=O)Nc2c(O)ccc(C(=O)O)c2O)C(=O)C=C[C@]23C[C@H]4C[C@H](O[C@@]4(C)C2)C31 (stereo not given in full) | 15.1% (inactive) | 
28 | C[C@@H]1CC[C@]2(C(=O)O)CC[C@]3(C)C(=C2[C@H]1C)CC[C@@H]1[C@@]2(C)CC[C@H](O)C(C)(C)[C@@H]2CC[C@]13C | 57.2% (inactive) | 
29 | Cc1cc(C)c(O)c(C(=O)CC2CC(=O)NC(=O)C2)c1 |  | 6.09 µM (active)
30 | CC[C@@H](C)[C@H]1NC(=O)C(CC(C)C)NC(=O)[C@@H](CC(C)C)NC(=O)[C@H](Cc2c[nH]c3ccccc23)NC(=O)CNC(=O)[C@@H](CC(N)=O)NC1=O (stereo partly drawn) (cyclo(GW[dL][ξL][dI][dN])) | -28.7% (inactive) | 
31 | C=C1C[C@H]2O[C@@H]3[C@@H]4[C@H](CC[C@@](C)(O)[C@@H]42)[C@H](C)COC3(C)[C@@H](OC(=O)CCCCCCC)C[C@H]1O (stereo not given in full) | -37.1% (inactive) | 
32 | C=C[C@]1(C)CC[C@@H]([C@H](C)C(=O)CC=C(C)C)O1 | 22.6% (inactive) | 
33 | CO[C@@H]1[C@H](O)[C@@H](C)O[C@@H](OC[C@@H]2C(C)OC(=O)/C=C/[C@H](C)C(O[C@@H]3O[C@H](C)CC4(OC(=O)O[C@@H]4C)C3O)[C@@H](C)CC(C)C(=O)/C=C/[C@H]3OC23)[C@@H]1OC (stereo not given in full) | -83.1% (inactive) | 
34 | CO[C@H]1[C@@H](OC(=O)/C(C)=C\[C@@H]2O[C@@H]2[C@H]2O[C@H]2C)[C@H](O)[C@H](OCC23C[C@@H]4[C@H](C)CC[C@H]4C4(C=O)CC2C=C(C(C)C)C34C(=O)O)O[C@@H]1C (stereo not given in full) | -4.16% (inactive) | 
35 | CN1C(=O)C(=O)N2C(=C[C@]3(c4c[nH]c5ccccc45)c4ccccc4N[C@H]23)C1=O | -13.9% (inactive) | 
36 | [C-]#[N+][C@@]12C(=O)[C@@H]3[C@@H](O[C@@]4(C(=O)N(C)c5cccc1c54)C3(C)C)C(=O)[C@@]2(C)C=C | 5.68% (inactive) | 
37 | C=C(C)CC[C@H](Cc1c(O)cc(O)c2c1O[C@H](c1ccc(O)cc1)CC2=O)C(=C)C | 3.45% (inactive) | 
38 | CC(=O)N[C@H](C)c1nc(/C=C/C=C/C(=O)CC2CC(=O)CC[C@]2(C)O)cs1 (stereo not given in full) | -25.5% (inactive) | 
39 | C=C1CCC2C(C)(C(=O)O)CCC(CC/C(C)=C/C(=O)NC(CCC(N)=O)C(=O)O)[C@@]2(C)C1 (stereo not given in full) | -29.8% (inactive) | 
40 | CC(C)[C@]12CC[C@@]3(C)[C@H](C)CC[C@H](O)[C@@]3(CC1)c1cc3c(cc12)[nH]c1ccccc13 | -6.34% (inactive) | 
